Results filed as inconclusive are left out. The source made the active and inactive calls. Unless noted, calls come from the whole dose curve; as a rule, active = well fitted curve in the direction sought with a large enough effect in the repeat runs; inconclusive = weak or mixed curves; inactive = no such curve, though single readings can be large; an effect the other way counts as inactive or inconclusive.
Key:
[1] = qHTS assay for small molecule agonists of the p53 signaling pathway (AID 651631; calls by dose curve; note: nearly all actives have a fitted effect of over 15% in size)
Summary of the method: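 Beta-lactamase reporter activity under p53 response elements was quantified in HCT-116 cells by FRET fluorescence, following 16 h incubation with test compounds at 37 °C and 2 h substrate development at room temperature.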

[2] = qHTS assay for small molecules that induce genotoxicity in human embryonic kidney cells expressing luciferase-tagged ATAD5 (AID 651632); note: nearly all actives have a fitted effect of over 15% in size
Summary of the method: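 Quantitative HTS in HEK293T expressing luciferase-tagged ATAD5, whose levels rise upon DNA damage. Exposure ran 16 hr at 37C and 5% CO2, with luminescence read 30 min after Amplite addition at room temperature.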

[3] = qHTS assay for small molecule agonists of the p53 signaling pathway - cell viability (AID 651633; calls by dose curve;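 note: p53RE-bla HCT reporter cells with a stable beta-lactamase p53 reporter; series mostly up to about 83 µM; nearly all actives have a fitted effect of over 30% in size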)
Summary of the method: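 p53RE-bla cells were treated with compound for 16 hours at 37 C. Cytotoxicity was then measured as CellTiter-Glo luminescence after 30 min at room temperature.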

[4] = qHTS assay for small molecule disruptors of the mitochondrial membrane potential (AID 720635)
Summary of the method: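 HepG2 cells exposed to compound 1 hr at 37C, then Mito-MPS dye 30 min. Ratio read of aggregate (540/590 nm) versus monomer (490/535 nm) fluorescence.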

[5] = qHTS assay to test for compound auto fluorescence at 590 nm (red) in HepG2 cells (AID 720674)
Summary of the method: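 Seeding: 2,000 HepG2 cells/well, MEM/10% FBS, overnight 37 C. Dosing: compound vs DMSO. Incubation: 1 hr, 37 C, 5% CO2. Read: fluorescence 540 ex/590 em, Rose Bengal sodium as red reference.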

[6] = qHTS assay to test for compound auto fluorescence at 535 nm (green) in HepG2 cells (AID 720675)
[7] = qHTS assay to test for compound auto fluorescence at 460 nm (blue) in HEK293 cells (AID 720678)
Summary of the method: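 HEK293 cells (2,000/well, medium with 10% dialyzed FBS) attached 4-5 hr, then exposed to compound overnight at 37C, 5% CO2. Blue fluorescence read at 405/460 nm, with triamterene as reference fluorophore.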

[8] = qHTS assay to test for compound auto fluorescence at 590 nm (red) in HEK293 cells (AID 720679)
Summary of the method: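 HEK293 cells (2,000/well, 10% dialyzed FBS) attached 4-5 hr, then dosed with compound or DMSO and incubated overnight at 37C, 5% CO2. Red fluorescence read at 540/590 nm, Rose Bengal sodium as reference fluorophore.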

[9] = qHTS assay for small molecules that induce genotoxicity in human embryonic kidney cells expressing luciferase-tagged ATAD5 - cell viability (AID 651634; calls by dose curve; note: nearly all actives have a fitted effect of over 25% in size)
Summary of the method: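 After 15.5 hr incubation with compound at 37C, 5% CO2, HEK293T ATAD5-luciferase cells received CellTiter-Fluor reagent; fluorescence intensity was quantified following 30 min at 37C.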

[10] = qHTS assay for small molecule disruptors of the mitochondrial membrane potential - cell viability (AID 720634; calls by dose curve;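 note: human HepG2 liver cancer cells; series mostly up to about 83 µM; nearly all actives have a fitted effect of over 20% in size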)
Summary of the method: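 ATP-based luminescent viability readout (CellTiter-Glo, 30 min, room temperature) in HepG2 cells multiplexed with the m-MPI membrane potential dye; compound exposure lasted 1 hr at 37 C.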

Measured: Potency

CCn1ccnc1CC1COc2ccccc2O1 (configuration not stated)
inactive: [1] | [2] | [3] | [4] | [5] | [6] | [7] | [8]

CCN(CC)CCNC(=O)c1cc(S(C)(=O)=O)ccc1OC
inactive: [1] | [3] | [9] | [10] | [4] | [5] | [6] | [7] | [8]

NC(=O)c1ccc([N+](=O)[O-])cc1
inactive: [1] | [2] | [3] | [10] | [5] | [6] | [7] | [8]

COC(=O)c1ccc(C)cc1C1=NC(C)(C(C)C)C(=O)N1 (configuration not stated)
inactive: [1] | [2] | [3] | [10] | [5] | [6] | [7] | [8]

O=C1CCCC(=O)C1
inactive: [1] | [2] | [3] | [4] | [5] | [6] | [7] | [8]

CCCCCCCCCCCCN(CCCCCCCCCCCC)CCCCCCCCCCCC
inactive: [1] | [2] | [3] | [10] | [5] | [6] | [7] | [8]

N=C(N)c1ccc2cc(OC(=O)c3ccc(N=C(N)N)cc3)ccc2c1
inactive: [1] | [2] | [3] | [10] | [5] | [6] | [7] | [8]

Reference: PubChem BioAssay (Tox21)
